About 83,000 compounds went through this panel and 20% of them were active in at least one assay; those are over-represented in the sample as a whole.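 A percent growth of 40 corresponds to 60% growth inhibition; 0 means no net growth; -100 means all cells died. Active threshold: below 10.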 A number with no mark means an inactive call. Activity calls are given as the source filed them.

For the test, the system named is NCI-H23 lung. Nature of the test: NCI-60 one-dose screen, 48 h (100 = growth as untreated, 0 = no growth, -100 = all killed). To be noted: 10 µM. The method, then:
Growth inhibition of the NCI-H23 human Non-Small Cell Lung tumor cell line is measured as a screen for anti-cancer activity. Cells are grown in 96 well plates and exposed to the test compound for 48 hours. Compounds are tested at a single concentration, which is 10^-5 M for most compounds. The reported endpoint is percent growth (GI% or GIPRCNT), where numbers from 0 - 100% represent growth inhibition, and numbers from -100% - 0 represent cell death. For example, a value of 40 represents 60% growth inhibition. A value of 0 means no net growth occurred over the course of the experiment. A value of -40 indicates 40% of cells at the beginning of the experiment died by the end of the experiment. A value of -100 means all cells are dead at the end of the experiment.
NCI-60 Human Tumor Cell Lines Screen was performed using the standard one-dose NCI protocol, which is described in more detail at https://dtp.cancer.gov/discovery_development/nci-60/default.htm.
Compounds with GIPRCNT values below 10 were considered active. Activity score was based on GIPRCNT using the following formula: […]
Score is 0 for GIPRCNT values of 100 or above, 50 for GIPRCNT values of 0, and 100 for GIPRCNT values of -100.
Regarding `O=C(Nc1nc2ccc(F)cc2s1)c1cc(-c2ccc(F)cc2)n2nc(-c3ccccc3)cc2n1`, the growth is 79.7%.
Take `CCN(CC)CCN1CC(=O)Nc2cc(Cl)ccc21`: the growth was 101%.
Turning to `c1ccc(CP(Cc2ccccc2)c2ccccc2)cc1`, the growth is 97.9%.
As for `O=c1oc2cc(OS(=O)(=O)c3ccccc3)ccc2c2c1CCCCC2`, the growth was 68.4%.
As for `CC1=C(N2CCOCC2)C(N2CCOCC2)=C(C)C(=O)C1=O`, the figure is 103%; as for `CCOC(=O)c1ccc(NC(=O)Nc2ncc(Cl)cc2Cl)cc1`, 93.9%.
For the molecule `Clc1cccc(-c2nc(-c3cccs3)no2)c1`, the growth was 92.8%.
Take `Cc1ccc(NC(=O)Nc2nc3ccccc3s2)cc1NC(=O)Nc1nc2ccccc2s1`: the growth was 89.5%.
With `C[N+](C)(C)c1ncnc2nc[nH]c12`, the growth is 93.8%.
In the case of `CCCCCCCCCCCCCCCCCCOCC(COCCOCC[N+]1(CCCCCC(=O)[O-])CCCC1)Oc1ncccn1` (stereo not given), the growth is 46.5%.
For the molecule `Cc1ccc2oc3nc(C)c(C(=O)NCc4ccccc4)cc3c(=O)c2c1`, the growth was 83.8%.
Take `CNc1ncc(-c2ccc(C(F)(F)F)cc2)c(NC2CCCCCC2)n1`: the growth was 62.6%.
For the molecule `CCCCCCc1cc(N=Nc2ccc(S(=O)(=O)Nc3cc(C)nc(C)n3)cc2)c(O)cc1O`, the growth is 102%.
`COc1cc(-c2nc(-c3nnc(-c4ccc(F)c(Cl)c4)o3)c3ccccn23)cc(OC)c1OC`: the growth is 70.1%.
For the molecule `COc1cccc(NC(=O)c2sc3nc4c(cc3c2N)C(O)CCC4)c1` (stereo not given), the growth was 33.1%.
In the case of `N#CCCN1C/C(=C/c2ccccc2)C(=O)/C(=C/c2ccccc2)C1`, the growth was 78.9%.
`O=C1/C(=C\c2ccccc2)CN(C(=O)c2ccccc2F)C/C1=C\c1ccccc1`: the growth was 33.8%.
As for `Clc1ccc(/C=C2\CCCC3=C2N=C2SC=NN2C3c2ccc(Cl)cc2)cc1` (stereo not given), the growth was 94.8%.
As to `CCc1ccc2c(c1)N(CCO)C1=C(C(=O)OC1)C2c1ccccc1` (stereo not given), the growth was 101%.
`Cc1cc2ccccc2nc1-c1ccccc1F`: the growth was 109%.
To `COc1cc(-c2nn3c(/C=C4/C(=O)Nc5ccccc54)c(-c4ccc(C)cc4)nc3s2)cc(OC)c1OC` belongs 51.2%.
Regarding `FC(F)(F)c1ccc(-c2cnc(-n3cc(COCCN4CCCCC4)nn3)nc2NC2CCCCCC2)cc1`, the growth was 67.7%.
As to `COc1cc(/C=N/NC(=O)c2ccccc2Nc2ccnc(C(F)(F)F)c2)ccc1O`, the growth was 91.8%.
In the case of `COc1ccc(-c2nn(-c3cccc(NC(=O)c4cc(C(F)(F)F)cc(C(F)(F)F)c4)c3)cc2-c2ccncc2)cc1Cl`, the growth was 81.1%.
As for `Cc1cc(N(CCCNc2ccnc3cc(Cl)ccc23)Cc2ccc3c(c2)OCO3)nc(N2CCCCC2)n1`, the figure is 6.38% (active).
To `O=C(Nc1cccc(-n2cc(-c3ccncc3)c(-c3ccc(O)c(Cl)c3)n2)c1)c1ccc(Cl)c(Cl)c1` belongs 78.5%.
In the case of `N#CCCN1C/C(=C/c2ccc(Cl)cc2)C(=O)/C(=C/c2ccc(Cl)cc2)C1`, the growth was -29.9% (active).
Regarding `CC1CN(Cc2ccccc2)C(=O)NC1=O` (stereo not given), the growth is 110%.
For `Cc1nc2ccc(CN(C)c3ccc(C(=O)N[C@@H](CCC(=O)O)C(=O)O)s3)cc2c(=O)[nH]1`, the growth was 54.9%.
To `O=C(O)CN1C(=O)c2cccc3cccc(c23)C1=O` belongs 101%; to `O=[N+]([O-])c1ccc(Oc2cc(Cl)c(Cl)cc2Cl)c(C(F)(F)F)c1`, 111%; to `COc1ccc(Nc2ncnc3c2c(SC)nn3-c2ccccc2)cc1`, 89.8%.
Turning to `COc1ccc(-c2nn(-c3cccc(NC(=O)Nc4ccc(Cl)c(C(F)(F)F)c4)c3)cc2-c2ccncc2)cc1Cl`, the growth was 9.49% (active).
Turning to `CCn1cc(C(=O)O)c(=O)c2cnc(N3CCCC3)nc21`, the growth was 105%.
Take `COc1cc(Nc2ccnc(NCCCNc3ccnc4cc(Cl)ccc34)n2)cc(OC)c1`: the growth is 55.8%.
To `CS(=O)(=O)Nc1ccc(Nc2c3ccccc3nc3cc([N+](=O)[O-])ccc23)cc1` belongs 1.7% (active); to `CCN(CC)CCC(CNc1c(C)cnc2cc(Cl)ccc12)c1ccc(Cl)c(Cl)c1` (stereo not given), 63.7%.
Consider `Cc1ccc(NC(=O)Nc2c(Cl)cccc2Cl)cn1`, for which the growth is 109%.
Regarding `COc1ccc(-c2nn(-c3cccc(NC(=O)c4ccc5c(c4)OCCO5)c3)cc2-c2ccncc2)cc1Cl`, the growth was 45.9%.
Regarding `COc1ccc2c(c1)N(CCO)C1=C(C(=O)OC1)C2c1ccccc1` (stereo not given), the growth is 35.1%.
